Four compounds from PubChem BioAssay (EPA / NIEHS) can be followed below.

SMILES strings stand for the structures. Active and inactive are the calls of the source. Rule for the calls: active = hit-call score of the fitted dose curve at least 0.9, where 1 is the maximum; inactive = score below 0.9.

Common to all, as to conditions: mRNA level, 48 h; actives raise or lower the signal
Read-out in assay [1]: Forkhead box O1 (FOXO1), FOXO1 (gene 2308)
Briefly: LTEA_HepaRG_FOXO1: Life Technologies and Expression Analysis (LTEA) Assay for Forkhead box O1 (FOXO1) using HepaRG (AID 2283456). A digest of the protocol: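 Using one lot of HepaRG hepatic cells kept in 0.5% DMSO, the team applied test chemicals in duplicate, half-log dilutions from 100 uM, for 48 h. Expression, normalised to ACTB/GAPDH/POLR2A, was compared with vehicle in either direction.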

Read-out in assay [2]: growth arrest and DNA damage 45 (GADD45A), GADD45A (gene 1647)
Briefly: LTEA_HepaRG_GADD45A: Life Technologies and Expression Analysis (LTEA) Assay for growth arrest and DNA damage 45 (GADD45A) using HepaRG (AID 2283458). Summed up: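 Eight-point concentration-response in HepaRG cells: 48 h chemical exposure, 0.5% DMSO vehicle, top dose 100 uM. Normalized qRT-PCR mRNA readout with bidirectional fitting relative to DMSO.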

Read-out in assay [3]: Forkhead box O3 (FOXO3), FOXO3 (gene 2309)
In words: LTEA_HepaRG_FOXO3: Life Technologies and Expression Analysis (LTEA) Assay for Forkhead box O3 (FOXO3) using HepaRG (AID 2283459). A digest of the protocol: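 Gene-expression endpoint: FOXO3 transcript level by qRT-PCR in HepaRG cultures treated 48 h with chemicals up to 100 uM (half-log, 0.5% DMSO vehicle).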

Read-out in assay [4]: ABC Transporter (ABCB1), ABCB1 (gene 5243)
In words: LTEA_HepaRG_ABCB1: Life Technologies and Expression Analysis (LTEA) Assay for ABC Transporter (ABCB1) using HepaRG (AID 2283460). Summed up: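 Human liver HepaRG line treated 48 h with up to 100 uM compound (eight half-log points, 0.5% DMSO); ABCB1 mRNA change fitted bidirectionally against DMSO controls.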

Read-out in assay [5]: growth arrest and DNA damage 45 (GADD45B), GADD45B (gene 4616)
In words: LTEA_HepaRG_GADD45B: Life Technologies and Expression Analysis (LTEA) Assay for growth arrest and DNA damage 45 (GADD45B) using HepaRG (AID 2283461). Summed up:
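Differentiated HepaRG cells, plated 48 h then switched to serum-free induction medium, were exposed 48 h in duplicate to eight half-log concentrations from 100 uM in 0.5% DMSO; mRNA quantified by qRT-PCR, normalized to ACTB/GAPDH/POLR2A, bidirectional fit versus DMSO.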

Read-out in assay [6]: ABC Transporter (ABCC3), ABCC3 (gene 8714)
Briefly: LTEA_HepaRG_ABCC3: Life Technologies and Expression Analysis (LTEA) Assay for ABC Transporter (ABCC3) using HepaRG (AID 2283462). A digest of the protocol:
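HepaRG cells in serum-free induction medium were exposed for 48 h in duplicate to 8-point half-log concentrations topping at 100 uM in 0.5% DMSO. ABCC3 mRNA was measured by qRT-PCR normalized to ACTB, GAPDH and POLR2A, with bidirectional fitting versus DMSO.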

Read-out in assay [7]: ABC Transporter (ABCB11), ABCB11 (gene 8647)
Briefly: LTEA_HepaRG_ABCB11: Life Technologies and Expression Analysis (LTEA) Assay for ABC Transporter (ABCB11) using HepaRG (AID 2283463). A digest of the protocol:
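Using HepaRG cultures held in 0.5% DMSO, chemicals were tested at half-log dilutions from 100 uM for 48 h. Induction or suppression of ABCB11 mRNA, normalized to ACTB, GAPDH and POLR2A, was fitted bidirectionally against vehicle.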

Read-out in assay [8]: ABC Transporter (ABCC2), ABCC2 (gene 1244)
In words: LTEA_HepaRG_ABCC2: Life Technologies and Expression Analysis (LTEA) Assay for ABC Transporter (ABCC2) using HepaRG (AID 2283464). Summed up: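 HepaRG cells were plated 48 h, switched to serum-free induction medium, then exposed in duplicate for 48 h to 8 concentrations (top 100 uM, half-log steps, 0.5% DMSO). ABCC2 mRNA was measured by qRT-PCR normalized to ACTB/GAPDH/POLR2A; bidirectional fitting versus DMSO.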

Read-out in assay [9]: Broad substrate specificity ATP-binding cassette transporter ABCG2 (Homo sapiens) (UniProt Q9UNQ0)
Briefly: LTEA_HepaRG_ABCG2: Life Technologies and Expression Analysis (LTEA) Assay for ABC Transporter (ABCG2) using HepaRG (AID 2283465). A digest of the protocol:
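Gene expression of ABCG2 in HepaRG liver cells is quantified by qRT-PCR following 48 h exposure across an eight-point series topping at 100 uM. Values come from bidirectional fitting relative to DMSO vehicle.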

Read-out in assay [10]: ATP-citrate lyase (ACLY), ACLY (gene 47)
In words: LTEA_HepaRG_ACLY: Life Technologies and Expression Analysis (LTEA) Assay for ATP-citrate lyase (ACLY) using HepaRG (AID 2283466). Summed up:
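ACLY expression changes in human HepaRG liver cells are quantified by qRT-PCR after 48 h exposure to test chemicals (maximum 100 uM, half-log steps). Values are fitted in both directions relative to 0.5% DMSO vehicle.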

Read-out in assay [11]: Peroxisomal acyl-coenzyme A oxidase 1 (ACOX1) gene, ACOX1 (gene 51)
Briefly: LTEA_HepaRG_ACOX1: Life Technologies and Expression Analysis (LTEA) Assay for Peroxisomal acyl-coenzyme A oxidase 1 (ACOX1) gene using HepaRG (AID 2283467). A digest of the protocol:
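Human HepaRG hepatic cultures, 48 h treatment with test chemicals up to 100 uM. ACOX1 expression read by qRT-PCR relative to 0.5% DMSO vehicle.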

Read-out in assay [12]: Alkaline Phosphatase, Placental (ALPP) gene, ALPP (gene 250)
In words: LTEA_HepaRG_ALPP: Life Technologies and Expression Analysis (LTEA) Assay for Alkaline Phosphatase, Placental (ALPP) gene using HepaRG (AID 2283468). Summed up: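 Differentiated human HepaRG cells were plated and cultured 48 h, then exposed in duplicate for 48 h in serum-free induction medium to eight half-log concentrations from 100 uM in 0.5% DMSO. ALPP mRNA was measured by TaqMan qRT-PCR, normalized to ACTB, GAPDH, POLR2A.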

Read-out in assay [13]: Bcl-2 (BAD) gene, BAD (gene 572)
In words: LTEA_HepaRG_BAD: Life Technologies and Expression Analysis (LTEA) Assay for Bcl-2 (BAD) gene using HepaRG (AID 2283469). Summed up:
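Activity values reflect up- or down-regulation of BAD mRNA in human HepaRG hepatic cells treated 48 h in serum-free medium, with eight-point half-log dosing capped at 100 uM and 0.5% DMSO vehicle.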

Read-out in assay [14]: Bcl-2 (BAX) gene, BAX (gene 581)
Briefly: LTEA_HepaRG_BAX: Life Technologies and Expression Analysis (LTEA) Assay for Bcl-2 (BAX) gene using HepaRG (AID 2283470). Summed up: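 Human HepaRG cells treated in duplicate for 48 h across eight concentrations (max 100 uM, 0.5% DMSO); BAX expression measured by qRT-PCR.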

Read-out in assay [15]: adenosine kinase (ADK) gene, ADK (gene 132)
Briefly: LTEA_HepaRG_ADK: Life Technologies and Expression Analysis (LTEA) Assay for adenosine kinase (ADK) gene using HepaRG (AID 2283471). A digest of the protocol:
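HepaRG (human liver), 48 h chemical exposure, 8-pt half-log series, top 100 uM, 0.5% DMSO vehicle. Readout: ADK mRNA by qRT-PCR vs housekeeping genes; bidirectional curve fit relative to DMSO baseline.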

Read-out in assay [16]: Alpha-fetoprotein (AFP) gene, AFP (gene 174)
Briefly: LTEA_HepaRG_AFP: Life Technologies and Expression Analysis (LTEA) Assay for Alpha-fetoprotein (AFP) gene using HepaRG (AID 2283472). A digest of the protocol:
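Measures AFP mRNA change in HepaRG after 48 h chemical exposure (8 half-log concentrations, highest 100 uM, 0.5% DMSO). Fold change relative to DMSO, fitted in both directions.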

Read-out in the next assay: BCL2L11 (gene 10018)
Briefly: LTEA_HepaRG_BCL2L11: Life Technologies and Expression Analysis (LTEA) Assay for Bcl-2 (BCL2L11) gene using HepaRG (AID 2283473). Summed up:
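Differentiated human HepaRG cells in serum-free induction medium were exposed in duplicate for 48 h to eight concentrations (top 100 uM, half-log steps, 0.5% DMSO). BCL2L11 mRNA was quantified by TaqMan qRT-PCR, normalized to ACTB/GAPDH/POLR2A, bidirectional fit versus DMSO.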

Read-out in assay [17]: Apoptosis regulator Bcl-2 (Homo sapiens) (UniProt P10415)
Briefly: LTEA_HepaRG_BCL2: Life Technologies and Expression Analysis (LTEA) Assay for Bcl-2 gene using HepaRG (AID 2283475). A digest of the protocol:
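Each chemical was tested in duplicate on HepaRG cultures held in serum-free induction medium for 48 h, highest concentration 100 uM with half-log dilutions. Transcript levels came from multiplexed qRT-PCR, normalised to housekeeping genes; activity was scored in either direction relative to DMSO.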

Read-out in assay [18]: Bcl-2 (BID) gene, BID (gene 637)
Briefly: LTEA_HepaRG_BID: Life Technologies and Expression Analysis (LTEA) Assay for Bcl-2 (BID) gene using HepaRG (AID 2283476). A digest of the protocol: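 Assay used HepaRG hepatic cells treated 48 h in serum-free medium with half-log dilutions from 100 uM. Endpoint: BID mRNA, qRT-PCR, normalized to ACTB/GAPDH/POLR2A.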

Sequence of Apoptosis regulator Bcl-2 (Homo sapiens) (P10415 whole entry, looked up): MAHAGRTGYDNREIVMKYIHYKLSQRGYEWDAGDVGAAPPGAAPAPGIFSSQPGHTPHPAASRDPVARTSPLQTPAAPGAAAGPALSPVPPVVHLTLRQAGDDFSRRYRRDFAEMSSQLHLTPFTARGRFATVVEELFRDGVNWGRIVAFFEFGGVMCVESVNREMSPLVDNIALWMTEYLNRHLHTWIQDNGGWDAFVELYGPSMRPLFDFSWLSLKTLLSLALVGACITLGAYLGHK
Sequence of Broad substrate specificity ATP-binding cassette transporter ABCG2 (Homo sapiens) (Q9UNQ0 whole entry, looked up): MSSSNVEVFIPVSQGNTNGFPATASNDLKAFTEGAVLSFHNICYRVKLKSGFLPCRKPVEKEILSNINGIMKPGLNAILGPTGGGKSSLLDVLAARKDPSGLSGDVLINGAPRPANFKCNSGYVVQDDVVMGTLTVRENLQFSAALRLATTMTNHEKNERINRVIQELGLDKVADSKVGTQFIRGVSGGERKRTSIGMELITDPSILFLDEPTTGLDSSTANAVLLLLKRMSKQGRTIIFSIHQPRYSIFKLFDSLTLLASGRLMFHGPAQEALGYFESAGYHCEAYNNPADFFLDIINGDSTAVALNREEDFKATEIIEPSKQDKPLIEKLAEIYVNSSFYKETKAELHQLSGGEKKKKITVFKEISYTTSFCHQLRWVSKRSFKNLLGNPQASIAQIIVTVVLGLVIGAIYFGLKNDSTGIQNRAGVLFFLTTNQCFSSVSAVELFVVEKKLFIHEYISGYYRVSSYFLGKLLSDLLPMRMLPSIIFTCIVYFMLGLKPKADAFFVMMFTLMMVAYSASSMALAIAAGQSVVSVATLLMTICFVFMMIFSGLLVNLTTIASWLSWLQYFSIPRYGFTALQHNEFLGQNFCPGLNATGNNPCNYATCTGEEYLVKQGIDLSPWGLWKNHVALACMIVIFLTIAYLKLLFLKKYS

For the compound `Cc1ccccc1N`, the result in assay [1], in [2], in assay [3], in assay [4], in assay [5] and in assay [6] was inactive. Also, the result in assay [7], in [8], in assay [9], in assay [10], in assay [11] and in assay [12] was inactive. Further, the compound was classed as inactive (in assay [13]; in [14]; in assay [15]; in assay [16]; in the assay with BCL2L11 (gene 10018); in assay [17]). The compound was called inactive in [18].
By AC50 is commonly meant the concentration giving half of the maximal activity seen. For `O=C(O)C(F)(F)C(F)(F)C(F)(F)C(F)(F)C(F)(F)C(F)(F)F`, the compound was called inactive in assay [1], in assay [2], in [3], in assay [5], in [6] and in assay [7]. In addition, the outcome in [8], in [9], in [10], in assay [11], in assay [12] and in [13] was inactive. Besides, the result (in assay [14]; in assay [15]; in assay [16]; with BCL2L11 (gene 10018); in assay [17]; in assay [18]) was inactive. In [4], the AC50 was 0.101 µM (active).
Consider `Oc1cccc2cccnc12`, for which the call in assay [1], in assay [2], in assay [3], in [4], in [5] and in [6] was inactive. In addition, the call in [7], in [8], in assay [9], in [10], in [11] and in [12] was inactive. Further, the call (in assay [13]; in assay [14]; in assay [15]; in [16]; with BCL2L11 (gene 10018); in [17]) was inactive. Also, the call in assay [18] was inactive.
Consider `CC(C)(C)CC(C)(C)c1ccc(O)cc1`, for which the call in assay [1], in assay [3], in [4], in assay [5], in [6] and in [7] was inactive. For the same compound, the compound was called inactive in [8], in assay [9], in [10], in assay [11], in assay [12] and in assay [13]. The result (in assay [14]; in [15]; in assay [16]; in the assay with BCL2L11 (gene 10018); in [17]) was inactive. The AC50 is 81.5 µM (active) in [2] and 82.8 µM (active) in [18].
